Experimental data as given in PubChem BioAssay (NCI).
The panel holds about 79,000 compounds, 15% with a hit somewhere; the sample as a whole holds those more often. Activity calls are given as the source filed them. No stated cut-off is given here; in the data, active means growth inhibition above about 70%; inactive means the rest.

What was measured:
[1] = NCI Yeast Anticancer Drug Screen. Data for the rad50 strain (AID 155);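 further: 0% = growth of vehicle-only cultures of the same strain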; conditions: S. cerevisiae rad50 strain growth inhibition, active compounds read high
In short: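 Genetically altered yeast (DNA repair pathway); compound treatment; growth inhibition vs vehicle ctrl.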

[2] = NCI Yeast Anticancer Drug Screen. Data for the mec2-1 strain (AID 157); conditions: S. cerevisiae mec2-1 strain, active compounds read high
In short: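 Readout is yeast growth inhibition, normalised to vehicle-treated controls, in the mec2-1 strain exposed to compound.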

[3] = NCI Yeast Anticancer Drug Screen. Data for the sgs1 mgt1 strain (AID 161);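 further: 0% = growth of cultures given vehicle only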; conditions: S. cerevisiae sgs1 mgt1 strain, active compounds read high
In short: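 Yeast cells carrying a defined DNA-repair defect were exposed to test compounds. Growth inhibition was measured relative to vehicle-treated controls.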

[4] = NCI Yeast Anticancer Drug Screen. Data for the cln2 rad14 strain (AID 165);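 further: 0% = growth equal to vehicle treated cultures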; conditions: S. cerevisiae cln2 rad14 strain, active compounds read high
In short: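 Relative to vehicle controls, growth inhibition of compound-treated cln2 rad14 yeast was recorded.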

[5] = NCI Yeast Anticancer Drug Screen. Data for the bub3 strain (AID 167); conditions: S. cerevisiae bub3 mutant strain, active compounds read high
In short: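 Yeast carrying a defined mutation is treated with each compound, and growth is compared with that of vehicle-exposed cells to give inhibition.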

[6] = NCI Yeast Anticancer Drug Screen. Data for the mlh1 rad18 strain (AID 175); conditions: S. cerevisiae mlh1 rad18 strain growth inhibition, active compounds read high
In short: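 Test agents were incubated with a yeast strain of defined genotype (DNA damage repair defect). Inhibition of growth was derived by comparison with vehicle-exposed cultures.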

[7] = at 5.0 µM (retest, dose inferred, filed as 0.5)
[8] = at 50.0 µM (retest, dose inferred, filed as 5.0)

Measured: growth inhibition

CC1CCC(NCCOC(=O)c2ccc([N+](=O)[O-])cc2)CC1 (stereo not given)
inactive: [1]; [7] 2% | [1]; [8] 23% | [2]; [7] 1% | [2]; [8] 18% | [2]; at 50.0 µM -2.9% | [3]; [7] 1% | [3]; [8] 24% | [3]; at 50.0 µM 54.5% | [4]; [7] -75% | [4]; [8] 41% | [4]; at 50.0 µM 31.9% | [5]; [7] -8% | [5]; [8] -71% | [5]; at 50.0 µM 17.6% | [6]; [7] -3% | [6]; [8] 6% | [6]; at 50.0 µM 42.9%
active: [1]; at 50.0 µM 70.8%

Cc1ccc(C2=C(C#N)C(c3ccccc3)C(C#N)=C(N)O2)cc1 (stereo not given)
inactive: [1]; [7] 57% | [2]; [7] 53% | [4]; [7] 35% | [5]; [7] 48% | [6]; [7] 59%
active: [1]; [8] 95% | [1]; at 50.0 µM 97.5% | [2]; [8] 99% | [2]; at 50.0 µM 98.5% | [3]; [7] 71% | [3]; [8] 98% | [3]; at 50.0 µM 97.8% | [4]; [8] 99% | [4]; at 50.0 µM 98.9% | [5]; [8] 98% | [5]; at 50.0 µM 97.9% | [6]; [8] 98% | [6]; at 50.0 µM 98.5%

O=C(O)CSC(=S)N1CCCC1
inactive: [1]; [7] -4% | [1]; [8] 5% | [1]; at 50.0 µM 46% | [2]; [7] 2% | [2]; [8] 3% | [2]; at 50.0 µM -5.3% | [3]; [7] -4% | [3]; [8] 4% | [3]; at 50.0 µM -14.5% | [4]; [7] 2% | [4]; [8] 2% | [4]; at 50.0 µM -40.7% | [5]; [7] 2% | [5]; [8] -3% | [5]; at 50.0 µM -5.6% | [6]; [7] -4% | [6]; [8] 8% | [6]; at 50.0 µM -15.8%

CC1C(C(=O)O)CC([N+](=O)[O-])C(Cl)C1[N+](=O)[O-] (stereo not given)
inactive: [1]; [7] 13% | [1]; [8] 60% | [1]; at 50.0 µM 20.9% | [2]; [7] -1% | [3]; [7] -5% | [3]; [8] 26% | [4]; [7] 15% | [4]; [8] 44% | [4]; at 50.0 µM 35.4% | [5]; [7] 11% | [6]; [7] 9% | [6]; at 50.0 µM 54.6%
active: [2]; [8] 83% | [2]; at 50.0 µM 87.4% | [3]; at 50.0 µM 82.1% | [5]; [8] 88% | [5]; at 50.0 µM 74.7% | [6]; [8] 93%

O=C(NC(OCc1ccccc1)(C(F)(F)F)C(F)(F)F)OCc1ccccc1
active: [1]; [8] 98% | [1]; at 50.0 µM 96% | [2]; [8] 92% | [2]; at 50.0 µM 91% | [3]; [8] 98% | [3]; at 50.0 µM 93.7% | [4]; [8] 96% | [4]; at 50.0 µM 94.8% | [5]; [8] 95% | [5]; at 50.0 µM 94.5% | [6]; [8] 98% | [6]; at 50.0 µM 96.5%
inactive: [1]; [7] -14% | [2]; [7] -5% | [3]; [7] -9% | [4]; [7] 11% | [5]; [7] 13% | [6]; [7] 2%

O=C(O)CCCc1ccc2ccccc2c1
inactive: [1]; [7] -5% | [1]; [8] 0% | [1]; at 50.0 µM 17.4% | [2]; [7] 11% | [2]; [8] -1% | [2]; at 50.0 µM -27.1% | [3]; [7] 10% | [3]; [8] 6% | [3]; at 50.0 µM 11.9% | [4]; [7] 14% | [4]; [8] -71% | [4]; at 50.0 µM 40% | [5]; [7] 13% | [5]; [8] 0% | [5]; at 50.0 µM 5.65% | [6]; [7] -1% | [6]; [8] 9% | [6]; at 50.0 µM 12%

Cc1cc(N)c(C)c2c1[nH]c1ccc(Br)cc12
inactive: [1]; [7] 1% | [1]; at 50.0 µM 54.1% | [2]; [7] -3% | [2]; at 50.0 µM 42.1% | [3]; [7] -6% | [4]; [7] -4% | [4]; [8] 58% | [4]; at 50.0 µM 17.7% | [5]; [7] -3% | [6]; [7] 3% | [6]; at 50.0 µM 38.5%
active: [1]; [8] 96% | [2]; [8] 89% | [3]; [8] 98% | [3]; at 50.0 µM 77.2% | [5]; [8] 95% | [5]; at 50.0 µM 87.2% | [6]; [8] 98%

CC1=C(C(=O)Nc2ccc(C)cc2C)C(c2cccc([N+](=O)[O-])c2)C(C(=O)Nc2ccc(C)cc2C)=C(C)N1
inactive: [1]; [7] -17% | [1]; [8] 50% | [1]; at 50.0 µM 28.6% | [2]; [7] 12% | [2]; at 50.0 µM 38.5% | [3]; [7] -4% | [3]; [8] 47% | [3]; at 50.0 µM 33% | [4]; [7] 10% | [4]; [8] 42% | [4]; at 50.0 µM 36.6% | [5]; [7] 14% | [5]; [8] 69% | [5]; at 50.0 µM 37.2% | [6]; [7] 4% | [6]; [8] 44% | [6]; at 50.0 µM 41.1%
active: [2]; [8] 74%

Cc1ccccc1Oc1ccccc1N
inactive: [1]; [7] 12% | [1]; [8] 38% | [2]; [7] -26% | [2]; [8] 15% | [2]; at 50.0 µM 65.9% | [3]; [7] -1% | [3]; [8] 1% | [3]; at 50.0 µM 69.8% | [4]; [7] 9% | [4]; [8] 34% | [5]; [7] -16% | [5]; [8] 10% | [5]; at 50.0 µM 58.6% | [6]; [7] -15% | [6]; [8] 39%
active: [1]; at 50.0 µM 79.2% | [4]; at 50.0 µM 78.4% | [6]; at 50.0 µM 81.8%

CCc1nc(N)nc(N)c1-c1ccc(NCCCCCCCCCCCCN)c([N+](=O)[O-])c1
active: [1]; [8] 99% | [1]; at 50.0 µM 94.2% | [2]; [8] 99% | [2]; at 50.0 µM 99.2% | [3]; [8] 99% | [4]; [8] 98% | [4]; at 50.0 µM 87% | [5]; [8] 99% | [5]; at 50.0 µM 98.5% | [6]; [8] 99% | [6]; at 50.0 µM 98.7%
inactive: [1]; [7] -18% | [2]; [7] -11% | [3]; [7] -1% | [3]; at 50.0 µM 40.4% | [4]; [7] -24% | [5]; [7] -5% | [6]; [7] -19%
